# Assay results reported in PubChem BioAssay (NCI).
# This is part of a sample that, as a whole, favours compounds with a hit. Of some 79,000 tested, about 15% had one in any assay. Active and inactive are the calls of the source. Rule as the data show it: active = growth inhibition above about 70%; inactive = the rest.
# Test: NCI Yeast Anticancer Drug Screen. Data for the rad50EPP+ strain (AID 151);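 also: 0% = growth of vehicle-treated control cultures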
# Settings: S. cerevisiae rad50 mutant strain, at 33.0 µM, active compounds read high
# In short: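 One strain with a rad50 alteration (rad50EPP+) was compound-treated, its growth then compared to that of vehicle controls.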
row,Structure (SMILES),growth inhibition
1,S=C(S)NN1CCOCC1,84% (active)
2,COc1cc2c3c(cccc3c1)C(=O)N(CCN(C)C)C2=O,34% (inactive)
3,COC(=O)C1=C(C)NC(C)=C(C(=O)OCCCN2CCC(c3ccccc3)(c3ccccc3)CC2)C1c1cccc([N+](=O)[O-])c1 (stereo not given),92% (active)
4,c1ccc2c(c1)Oc1cccc3cccc-2c13,43% (inactive)
5,CN(C)CCOc1ccc2c(c1)C/C(=C/c1ncc([N+](=O)[O-])n1C)C2=O,35% (inactive)
6,Cc1ccc(CCC2=CCCc3c2ccc2ccccc32)cc1,40% (inactive)
7,CNC(=O)OCc1c(COC(=O)NC)c(-c2ccc(Cl)c(Cl)c2)n2c1CCC2,-28% (inactive)
8,Clc1ccccc1C1OC1c1ccccc1Cl (stereo not given),20% (inactive)
9,O=[N+]([O-])c1cc(CCl)ccc1CCl,97% (active)
10,O=C1C=CC(=O)c2c(O)c(Nc3ccc(OC(F)(F)F)cc3)c(Cl)c(O)c21,70% (active)
11,S=c1[nH]nc(Nc2ccc(Cl)cc2)s1,27% (inactive)
12,Cn1ccnc1Oc1ccc(Cl)cc1,30% (inactive)
13,BrCc1cccc2ccc3cccc(CBr)c3c12,18% (inactive)
14,O=C1c2ccccc2-c2nc3ccccc3nc21,95% (active)
15,CCCCCCCCCCCCCCCCCCNC,48% (inactive)
16,Oc1ccc(NCn2c(=S)sc3ccccc32)cc1,-16% (inactive)
17,O=C1C2CC[C@@H]3C(=O)C(Cl)(Cl)[C@@H]3CCC2C1(Cl)Cl (stereo not given in full),56% (inactive)
18,CC[n+]1ccc2c(C)c3[nH]c4ccc(O)cc4c3c(C)c2c1,85% (active)
19,Cc1ccc(-n2cc(-c3ccc(Cl)cc3)c(C#N)c2N)cc1,56% (inactive)
20,CC(=O)[O][Bi]([c]1ccccc1)[c]1ccccc1,20% (inactive)

row,Structure (SMILES),growth inhibition
1,CC1=C(SCCO)C(=O)c2ccccc2C1=O,75% (active)
2,C/C(=N\O)C1CC2C=C(C#N)C1N(Cc1ccccc1)C2 (stereo not given),9% (inactive)
3,CC(Br)C(=O)c1ccc2cc(Br)c3ccccc3c2c1 (stereo not given),35% (inactive)
4,Nc1nc(-c2cccnc2)cc(-c2cc(-c3cccnc3)nc(N)n2)n1,0% (inactive)
5,CC(C)=CC(=O)O[C@@H]1CC(C)(C)CC2C3=CCC4[C@]56CC[C@](O)(OC5)C(C)(C)C6CC[C@@]4(C)C3(C)CC[C@]21C(=O)O (stereo not given in full),14% (inactive)
6,CCC(C)COC(=O)c1ccc(N=Cc2ccc(C=Nc3ccc(C(=O)OCC(C)CC)cc3)cc2)cc1 (stereo not given),32% (inactive)
7,Oc1cccc2c(Cl)ccnc12,97% (active)
8,O=C(O)c1cccc(-c2c3ccc(=O)cc-3oc3cc(O)ccc23)c1,-2% (inactive)
9,CN(CCc1ccccn1)c1ccc2c(c1)Cc1ccccc1-2,89% (active)
10,Cc1cc(S(=O)(=O)/N=C(/NN)NNc2cccc(C(F)(F)F)n2)c(S)cc1Cl,-52% (inactive)
11,O=C1C2C(C(=O)N1c1ccc(OCc3ccccc3)cc1)C1c3ccccc3C2C2CCCCN21 (stereo not given),1% (inactive)
12,Nc1ccccc1CC(O)C(=O)O (stereo not given),2% (inactive)
13,O=C(O)C1CCCCC1c1c2ccc(=O)c(O)c-2oc2c(O)c(O)ccc12 (stereo not given),-39% (inactive)
14,Cc1ccc2ccc(O)cc2c1,-12% (inactive)
15,O=C1C(=O)c2ccccc2C=C1[N+](=O)[O-],15% (inactive)
16,COC(=O)c1ccc(NCC2=CC(=O)C=CC2=O)cc1O,97% (active)
17,C(CCSC1=NCCN1)CSC1=NCCN1 (tested in a mixture with another compound),73% (active)
18,N#Cc1c(N)[nH]c2ccc(Sc3ccccc3)cc12,33% (inactive)
19,CCNc1nnc(CSc2nc(-c3ccccc3)c(-c3ccccc3)[nH]2)s1,4% (inactive)
20,CC[C@@]1(O)C(=O)OCc2c1cc1n(c2=O)Cc2cc3c(N)cccc3nc2-1,54% (inactive)
